What all share (format): functional
Experiment [1] deals with Solute carrier family 2, facilitated glucose transporter member 1 (Homo sapiens) (UniProt P11166). The experiment is described as follows: ST_JUDE_LEISH: Cytotoxicity at 2uM final concentration against transgenic Leishmania Mexicana promastigotes LmGLUT1 that are glucose transport deficient and complemented with the human glucose transporter GLUT1. Activity is measured by DNA content using SYBR green in vitro.

Experiment [2] deals with Hexose transporter 1 (Plasmodium falciparum) (UniProt O97467). The experiment is described as follows: ST_JUDE_LEISH: Cytotoxicity at 2uM final concentration against transgenic Leishmania Mexicana promastigotes LmPfHT that are glucose transport deficient and complemented with the Plasmodium falciparum hexose transporter. Activity is measured by DNA content using SYBR green in vitro.

In experiment [3] the target is Glucose transporter (Leishmania mexicana) (UniProt O61059). Description: ST_JUDE_LEISH: Cytotoxicity at 2uM final concentration against transgenic Leishmania Mexicana promastigotes LmGT2 that are glucose transport deficient and complemented with the L. Mexicana glucose transporter 2. Activity is measured by DNA content using SYBR green in vitro.

SMILES strings stand for the structures.

A word on the inhibition: it is the drop in the measured response relative to a control, in per cent.

Sequence of Solute carrier family 2, facilitated glucose transporter member 1 (Homo sapiens) (P11166 whole entry): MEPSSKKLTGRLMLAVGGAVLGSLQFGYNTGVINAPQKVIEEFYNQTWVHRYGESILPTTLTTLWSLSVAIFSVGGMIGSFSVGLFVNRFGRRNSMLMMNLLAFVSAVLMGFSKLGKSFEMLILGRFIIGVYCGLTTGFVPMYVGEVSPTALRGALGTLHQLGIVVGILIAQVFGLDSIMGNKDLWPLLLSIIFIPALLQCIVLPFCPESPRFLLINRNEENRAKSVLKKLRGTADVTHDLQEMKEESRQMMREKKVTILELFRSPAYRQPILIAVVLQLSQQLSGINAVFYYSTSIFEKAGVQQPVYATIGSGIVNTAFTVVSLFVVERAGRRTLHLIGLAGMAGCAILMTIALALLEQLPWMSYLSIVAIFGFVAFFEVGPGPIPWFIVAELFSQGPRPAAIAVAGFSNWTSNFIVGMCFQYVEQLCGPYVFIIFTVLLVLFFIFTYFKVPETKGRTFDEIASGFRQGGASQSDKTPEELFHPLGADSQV

In the case of `COc1ccc(CNCc2ccc(-c3ccc(-c4nc5cccc(C)c5[nH]4)s3)cc2)cc1`, the inhibition in experiment [1] came to 18.1%; in experiment [2], 13.2%; in experiment [3] it was 12.6%.

Turning to `COc1ccc(C(=O)Nc2ccc3oc(-c4ccc(C(F)(F)F)cc4)cc3c2)cc1CCCN(C)C`, the values for the inhibition in experiment [1], in experiment [2] and in experiment [3] were 1.78%, 2.26% and 0.34%, respectively.

As for `Cc1cc(N)c2cc(NC(=O)/C=C/c3ccc([N+](=O)[O-])cc3)ccc2n1`, the inhibition in experiment [1] came to 3.11%; in experiment [2], 1.19%; in experiment [3], 0.94%.

As for `CN1CCc2cc(CN3CC4(C)CC3CC(C)(C)C4)c(O)cc2C(c2ccccc2)C1` (configuration not stated), the inhibition was 0.04% in experiment [1], -0.55% in experiment [2] and -0.09% in experiment [3].

Turning to `CCN(CC)/C(=N\C(=N)NCCCCCCNC(=N)/N=C(\Nc1ccc(Cl)cc1)N(CC)CC)Nc1ccc(Cl)cc1`, the inhibition is 0.25% in experiment [1], -0.21% in experiment [2] and -0.92% in experiment [3].

As to `O=C(Nc1ccc([N+](=O)[O-])cc1O)Nc1ccccc1Oc1ccccc1`, the inhibition in experiment [1] is -1.52%; in experiment [2], -0.84%; in experiment [3], -0.04%.

On to `Nc1nc(N)c2c(ccc3c2ccn3CCCC(F)(F)F)n1`, for which the inhibition was 14.2% in experiment [1], 20.3% in experiment [2] and 8.28% in experiment [3].

Take `CC(=O)Nc1cccc(-c2cn(-c3ccc(OCc4cccc(F)c4)c(Cl)c3)c3ncncc23)c1`: the inhibition in experiment [1] is 2.04%; in experiment [2] it was 0.08%; in experiment [3], -0.28%.

With `CCN(CC)/C(=N/C(=N)NCc1cccc(Cl)c1)NCCCCCCN/C(=N\C(=N)NCc1cccc(Cl)c1)N(CC)CC`, the inhibition turned out to be 4.23% in experiment [1], 4.83% in experiment [2] and 2.27% in experiment [3].

As for `c1cc(CN2CCN(c3ccncc3)CC2)cc(-c2ccc(-c3nc4ccccc4[nH]3)s2)c1`, the inhibition in experiment [1] was determined as 3.45%; in experiment [2] it was 2.53%; in experiment [3], 2.03%.

Turning to `OCCN1CCN(Cc2ccc(-c3ccc(-c4nc5cc(C(F)(F)F)ccc5[nH]4)s3)cc2)CC1`, the results for the inhibition in experiment [1], in experiment [2] and in experiment [3] were 5.47%, 4.05% and 4.01%, respectively.

`O=C(/C=C/c1ccc(Cl)c(Cl)c1)NCCCCCN1CCCC(CNC(=O)Nc2ccc(Oc3ccccc3)cc2)C1` (configuration not stated): the results for the inhibition in experiment [1], in experiment [2] and in experiment [3] were -0.78%, 0.69% and 0.61%, respectively.

`COc1cc2nc(NCCc3ccccc3)nc(NCc3nccs3)c2cc1OC`: the inhibition in experiment [1] was 1.89%; in experiment [2], 2.47%; in experiment [3], 0.04%.

As to `O=c1c2cccnc2sn1-c1ccccc1`, the inhibition was 0.94% in experiment [1], 0.87% in experiment [2] and 0.72% in experiment [3].

Take `Cc1nc(Nc2ccc(F)cc2)nc(N2CCc3ccccc3C2C)c1CO` (configuration not stated): the results for the inhibition in experiment [1], in experiment [2] and in experiment [3] were 5.38%, 7.38% and 1.5%, respectively.

As to `CC1CN(c2cnn(Cc3cccc(NC(=O)Nc4ccc(-c5ccccc5)cc4)c3)c(=O)c2Cl)CC(C)N1` (configuration not stated), the figures for the inhibition in experiment [1], in experiment [2] and in experiment [3] were 8.54%, 5.56% and 7.15%, respectively.

Regarding `COc1ccc2nc(NC(N)=NC(=O)Nc3ccccc3)nc(C)c2c1`, the inhibition was found to be 2.55% in experiment [1], 2.15% in experiment [2] and 0.15% in experiment [3].

With `Cc1cccc(C)c1CNc1cccc(-c2nc(C)c(C)[nH]2)c1`, the inhibition turned out to be 5.39% in experiment [1], 4.77% in experiment [2] and 1.97% in experiment [3].

Take `NCC1CCCN1Cc1cccc(-c2cccc(-c3nc4cc(F)ccc4[nH]3)c2)c1` (configuration not stated): the inhibition in experiment [1] was determined as 0.19%; in experiment [2], 0.88%; in experiment [3] it was 1.02%.

For the molecule `Cc1ccc2[nH]c(-c3cc(-c4ccc(OCc5ccccc5)cc4)cnc3N)nc2c1`, the figures for the inhibition in experiment [1], in experiment [2] and in experiment [3] were 1.75%, 2.05% and -0.31%, respectively.

`CCc1nc(N)nc(N)c1-c1ccc(C(C)C)cc1`: the inhibition stood at 2.65% in experiment [1], 2.31% in experiment [2] and 2.86% in experiment [3].

As for `Cc1csc2nc(-c3ccccn3)nc(Nc3ccc4ncsc4c3)c12`, the inhibition was found to be 0.73% in experiment [1], 2.13% in experiment [2] and 0.95% in experiment [3].

As for `N=C(N)Nc1nc(-c2cc(NC(=O)C(F)(F)F)cc([N+](=O)[O-])c2)cs1`, the inhibition in experiment [1] stood at 0.23%; in experiment [2], 0.51%; in experiment [3] it was 1%.

Take `C#Cc1cccc(NC(=O)[C@H](CC2CCCCC2)Nc2ccc(C#N)c3ccccc23)c1`: the inhibition in experiment [1] came out at 2.22%; in experiment [2] it was 2.53%; in experiment [3], 1.87%.

For `CN(C)Cc1c(O)ccc2oc(Cc3ccccc3)cc12`, the inhibition in experiment [1] is -1.64%; in experiment [2], -1.55%; in experiment [3], -0.96%.

For `CN(C)Cc1c(O)ccc2[nH]c(-c3ccc(OC(F)(F)F)cc3)nc12`, the values for the inhibition in experiment [1], in experiment [2] and in experiment [3] were 3.92%, 3.22% and 2.9%, respectively.

On to `COc1cc(NC(=O)/C=C/c2cc(F)cc(F)c2F)cc(OCCN2CCCCC2)c1`, for which the figures for the inhibition in experiment [1], in experiment [2] and in experiment [3] were 5.16%, 3.35% and 4.25%, respectively.

Take `O=C(/C=C/c1ccc(-c2nc3ccc(Cl)cc3[nH]2)cc1)NCc1cccc(F)c1`: the inhibition was determined as 4.5% in experiment [1], 4.66% in experiment [2] and 4.07% in experiment [3].

In the case of `O=C(CCCCCNC(=O)c1ccc(O)c(-c2ccc(Cl)c(Cl)c2)c1)NCCc1ccc(Cl)c(Cl)c1`, the inhibition in experiment [1] was -0.22%; in experiment [2], 0.09%; in experiment [3], 0.33%.

Consider `CCN1C(=O)C(=NN=C(S)N2CCCC2)c2ccccc21`, for which the inhibition is -0.3% in experiment [1], -1.51% in experiment [2] and -3.35% in experiment [3].

Regarding `CCC(C)(C)c1ccc2nc(N)nc(N)c2c1C`, the inhibition in experiment [1] was 74.5%; in experiment [2], 76.4%; in experiment [3], 61.7%.

With `Cc1cc(N(C)C)nc(Nc2ccc(NC(=O)c3c(F)cccc3Cl)cc2)n1`, the values for the inhibition in experiment [1], in experiment [2] and in experiment [3] were 7.36%, 7.84% and -0.01%, respectively.

As to `Cc1ccccc1C1CCN(C2CCC(NC(=O)/C=C/c3ccc4c(c3)OC(F)(F)O4)CC2)CC1` (configuration not stated), the inhibition came to 0.14% in experiment [1], 5.21% in experiment [2] and 2.92% in experiment [3].

In the case of `O=C(Nc1cc(C(F)(F)F)cc(C(F)(F)F)c1)Nc1ccc(Cl)c(Cl)c1`, the inhibition in experiment [1] was found to be 0.47%; in experiment [2], 1.04%; in experiment [3], 1.22%.

The record behind these values is ChEMBL document CHEMBL3433997, “St. Jude Leishmania screening dataset” (2016).
